From PubChem BioAssay
CYP2C19 inh: inhibitors of human CYP2C19; P33261; CYP2C19 Supersomes, luciferin-H EGE luminescence, 30 min; inhibition, % at 5 µM; 21% of 96,000 active;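 active means CYP2C19 inhibition above a set limit at 5 µM in the primary screen, cut at about 50% in these data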;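 further: plate controls were negative control wells for no effect and 2.5 mM tranylcypromine positive control for full effect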
CYP2C19 activ: increases human CYP2C19 enzyme activity | P33261 | recombinant CYP2C19, luciferin-H EGE luminescence; stronger effect = higher value; 0 = fully inhibited enzyme, 1 = untreated enzyme | activation factor at 5 µM | 96,000 tested, under 10 active | AID 1025;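 active means activation factor of at least 2 at 5 µM in the primary screen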;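 further: 0 = wells with 2.5 mM tranylcypromine and 1 = vehicle-only wells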
PLAP act: activators of human placental alkaline phosphatase; P05187; purified PLAP enzyme, luminescent substrate read-out; stronger effect = higher value; activation fold at 20 µM; 1.2% of 96,000 active; in the data active means activation fold above about 2
Target sequence (P05187 whole entry, looked up): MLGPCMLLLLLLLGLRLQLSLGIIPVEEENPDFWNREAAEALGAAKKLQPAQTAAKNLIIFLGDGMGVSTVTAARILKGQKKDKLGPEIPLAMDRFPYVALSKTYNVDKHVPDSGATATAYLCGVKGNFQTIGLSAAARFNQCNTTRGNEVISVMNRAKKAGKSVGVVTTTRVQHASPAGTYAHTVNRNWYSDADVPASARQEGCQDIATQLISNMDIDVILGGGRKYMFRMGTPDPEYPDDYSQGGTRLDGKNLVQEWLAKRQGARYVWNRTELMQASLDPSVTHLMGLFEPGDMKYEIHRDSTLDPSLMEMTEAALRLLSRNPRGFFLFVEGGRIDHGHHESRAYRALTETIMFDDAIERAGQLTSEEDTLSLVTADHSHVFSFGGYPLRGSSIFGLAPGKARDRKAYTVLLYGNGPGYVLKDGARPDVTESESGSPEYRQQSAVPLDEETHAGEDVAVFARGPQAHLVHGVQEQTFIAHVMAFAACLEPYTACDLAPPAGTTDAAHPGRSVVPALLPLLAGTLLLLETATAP
CYP2C9 inhib: inhibitors of human CYP2C9; P11712; CYP2C9 Supersomes, luciferin-H conversion, luminescence; inhibition, % at 5 µM; 20% of 96,000 active; AID 777;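 active means blocking of liver enzyme CYP2C9 beyond about 50% at 5 µM, limit read from the data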
CYP2C9 act: CYP2C9 (human) activation; 1.4% of 96,000 active; P11712; recombinant CYP2C9, luciferin-H conversion, luminescence; stronger effect = higher value; factor 1 = untreated enzyme, 0 = blocked; activation factor at 5 µM;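 active means activation factor of 2 or more for CYP2C9 at a 5 µM dose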;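 further: 0 = sulfaphenazole-blocked wells and 1 = vehicle-only wells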
An asterisk follows results filed as active. An excerpt weighted towards active compounds, which were near 31% of everything screened.

SMILES	CYP2C19 inh	CYP2C19 activ	PLAP act	CYP2C9 inhib	CYP2C9 act
Brc1ccc(Oc2ncc(CN3CCOCC3)s2)cc1	80*	0.2	1.2	20	0.8
Cc1ccccc1NC(=S)NC(=O)CCc1ccccc1	32	0.7	0.6	40	0.6
O=C1Nc2ccccc2C1(c1ccccc1)c1ccccc1	72*	0.3	0.9	74*	0.3
COc1ccc(N(C(=O)c2ccco2)S(=O)(=O)c2ccccc2)cc1	87*	0.1	1	92*	0.1
CC(C)n1cc(NC(=O)c2cc(-c3ccccc3)on2)cn1	29	0.7	0.8	26	0.7
COc1ccccc1OCCCn1cc(C#N)c2ccccc21	100*	0	0.9	95*	0
COc1cnn(-c2ccccc2)c(=O)c1SCc1ccc(Cl)c(Cl)c1	54*	0.5	0.8	52*	0.5
O=C(NCc1cccnc1)C1CCCN(S(=O)(=O)c2ccccc2)C1 (stereo not drawn)	87*	0.1	1.1	83*	0.2
CCN1C(=C2C(=O)c3ccccc3C2=O)C=Cc2ccccc21	6	0.9	0.5	8	0.9
O=c1[nH]c2ccccc2n1CCCSCCCn1c(=O)[nH]c2ccccc21	16	0.8	1.8	88*	0.1
Cc1c(NC(=O)CSc2ccc(Cl)cc2)cccc1-c1nc2ncccc2o1	28	0.7	1	92*	0.1
CCCCN(Cc1ccco1)C(=O)c1cc2c(=O)[nH]c3ccc(C)cc3c2s1	50*	0.5	1.5	72*	0.3
O=C(c1cccc(S(=O)(=O)N2CCOCC2)c1)N1CCN(c2ccc(F)cc2)CC1	14	0.9	1.3	10	0.9
O=C(NCc1nnc(SC/C=C/c2ccccc2)o1)c1ccco1	47	0.5	1.4	50	0.5
Cc1cc(CN2C(=O)c3ccccc3C2=O)cc(N2CCOCC2)c1	47	0.5	1.4	-61	1.6
COc1cccc(OC)c1C(=O)OCC(=O)Nc1ccc(OC(F)(F)F)cc1	75*	0.2	1.8	99*	0
O=C(OC(C(=O)NCC1CCCO1)c1ccc(F)cc1)c1ccco1 (stereo not drawn)	6	0.9	1	0	1
CCc1ccccc1OCCOc1ccc(C)cc1OC	29	0.7	1.1	8	0.9
O=C(C1CC(c2ccc(F)cc2)=NO1)N1CCCc2ccccc21 (stereo not drawn)	52*	0.5	0.7	-138	2.4*
COc1ccc(-c2nn(C)c(=O)c3ccccc23)cc1NS(C)(=O)=O	47	0.5	1.6	51*	0.5
Cc1cnn(C(=S)NCC2CCCO2)c1 (stereo not drawn)	56*	0.4	2.1*	0	1
O=C(CSc1nnc(Cc2ccccc2)o1)N1CCOCC1	0	1	1	-5	1
O=C(CSc1nccc(=O)[nH]1)c1ccccc1Br	11	0.9	0.9	55*	0.4
CSc1nsc(SC)c1NC(=O)OCCc1ccccn1	95*	0	1	35	0.6
COc1ccc(C)cc1NC(=O)CN1CCN(c2ccc(F)cc2)CC1	78*	0.2	1.2	12	0.9
SMILES	CYP2C19 inh	CYP2C19 activ	PLAP act	CYP2C9 inhib	CYP2C9 act
Cc1nc(SCC(=O)c2cc3ccccc3oc2=O)c(C#N)c(C)c1C(=O)Nc1ccccc1	30	0.7	0.8	51*	0.5
CC(=O)Nc1ccccc1-c1nc2ccc(C(=O)N3CCN(c4cc(C)ccc4C)CC3)cc2[nH]c1=O	70*	0.3	1.6	99*	0
Cn1c(CNC(=O)Nc2cccc(Cl)c2)nnc1SCc1ccccc1	1	1	0.9	1	1
CCc1nc(SCCO)c2oc3ccccc3c2n1	51*	0.5	0.8	66*	0.3
CCSc1nnc(-c2ccccc2NC(=O)CC)c(=O)[nH]1	-13	1.1	1	25	0.8
O=S1(=O)CCN2C(Cc3ccc(SC(F)F)cc3)=CSC2=N1	10	0.9	0.9	6	0.9
Oc1ccc(C=NCC2COc3ccccc3O2)cc1 (stereo not drawn)	9	0.9	0.8	27	0.7
CC(=O)c1ccc(N2CCN(C(=O)CCS(=O)(=O)c3ccc(C)cc3)CC2)cc1	21	0.8	0.9	-7	1.1
O=C(CCCNS(=O)(=O)c1cccc2nsnc12)NCc1ccccc1	9	0.9	1	-2	1
CCCNC(=O)c1cccc(COCC(F)(F)C(F)F)c1	48	0.5	1	31	0.7
Cc1ccc(C)c(S(=O)(=O)C(C#N)c2nc3ccccc3nc2N2CC(C)OC(C)C2)c1 (stereo not drawn)	52*	0.5	1.4	99*	0
C/C=C/c1ccc(OCCCNC(C)CC)c(OC)c1 (stereo not drawn)	8	0.9	1	42	0.6
O=C(Nc1cccc(NC(=O)c2ccccc2[N+](=O)[O-])n1)c1ccccc1[N+](=O)[O-]	30	0.7	0.9	43	0.6
O=C(/C=C/c1cc([N+](=O)[O-])ccc1OC(F)F)NCc1ccc(Cl)cc1	26	0.7	0.7	14	0.9
C=CCNC(=O)c1onc(CSc2ccccc2CC)c1C(=O)O	4	1	1	80*	0.2
CCOC(=O)CN(C(=O)CSc1nnc(CNc2ccc(C)cc2C)o1)c1ccccc1	33	0.7	1.4	47	0.5
O=C(O)c1ccc(COCC(F)(F)C(F)F)o1	20	0.8	1	-6	1.1
O=C(c1cc2ccccc2oc1=O)N1CCCC1	-12	1.1	0.9	-44	1.4
CCN1C(c2ccccc2)C(C)C(=O)C(C)C1c1ccccc1 (stereo not drawn)	65*	0.3	0.7	88*	0.1
Cc1cccc(-n2c(SCc3cc(=O)n4ccsc4n3)nc3ccccc3c2=O)c1	22	0.8	1.3	50	0.5
CN(C)S(=O)(=O)c1ccc(C(=O)OCC(=O)Nc2ccccc2OC(F)F)cc1	8	0.9	0.9	58*	0.4
CC(=O)N(Cc1cc2cc(C)c(C)cc2n2nnnc12)CC1COCCO1 (stereo not drawn)	25	0.8	1.1	4	1
O=C(CSC1=NCCS1)Nc1ccccc1F	79*	0.2	1.2	48	0.5
CCCCCCOC(=O)C1=C(C)NC(=O)NC1c1ccc(O)cc1 (stereo not drawn)	70*	0.3	1	81*	0.2
CC(C)(C)SCCNC(=O)CSCc1ccc([N+](=O)[O-])cc1	-1	1	1.1	24	0.8
SMILES	CYP2C19 inh	CYP2C19 activ	PLAP act	CYP2C9 inhib	CYP2C9 act
C=CCSC1=C(C#N)C(c2ccccc2OCC)CC(=O)N1 (stereo not drawn)	93*	0.1	0.9	71*	0.3
Cc1cc(C(=O)OCC(=O)Nc2ccccc2F)c(C)o1	49	0.5	0.8	19	0.8
O=C(NCC1CCCO1)c1ccccc1 (stereo not drawn)	-18	1.2	1.2	-20	1.2
CCOC(=O)c1[nH]c2cc(OC)c(OC)cc2c1N	72*	0.3	0.9	18	0.8
CCOC(=O)N1CCN(C(=O)c2cccc(-n3c(=S)[nH]c4cc(Cl)ccc4c3=O)c2)CC1	1	1	1.3	23	0.8
CCOc1ccc(CCNS(=O)(=O)c2cnc[nH]2)cc1OCC	68*	0.3	1.1	94*	0.1
